Data taken from PubChem BioAssay.
Active and inactive are the calls of the source. Unless noted, the rule behind the calls is not given here.

Columns and labels:
[1] = compounds binding Alexa647 anti-His antibody – biochemical, small-molecule microarray, 635 nm fluorescence, artefact control for SMM control protein annotation, primary screen (AID 1128); details: higher = more signal;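 note: score merges feature fluorescence with signal-to-noise for each printed compound spot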
[2] = tested on: Human papillomavirus type 1a E7 protein (residues 1-88); test: HPV1a E7 small-molecule binders, primary screen, biochemical, small-molecule microarray, residues 1-88, 635 nm (AID 1129); details: small-molecule microarray binding, fluorescence 635 nm; higher = more signal
[3] = biological target: Focal adhesion kinase 1 (Homo sapiens) (UniProt Q05397); test: PTK2 protein binding on printed compound slides – biochemical, small-molecule microarray, 635/667 nm fluorescence, BSA, DTT, primary screen (AID 1130); details: 635 nm fluorescence, higher = more signal;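 note: composite of spot emission at 667 nm and signal to noise over triplicate slides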
Focal adhesion kinase 1 (Homo sapiens), sequence (Q05397 whole entry, looked up): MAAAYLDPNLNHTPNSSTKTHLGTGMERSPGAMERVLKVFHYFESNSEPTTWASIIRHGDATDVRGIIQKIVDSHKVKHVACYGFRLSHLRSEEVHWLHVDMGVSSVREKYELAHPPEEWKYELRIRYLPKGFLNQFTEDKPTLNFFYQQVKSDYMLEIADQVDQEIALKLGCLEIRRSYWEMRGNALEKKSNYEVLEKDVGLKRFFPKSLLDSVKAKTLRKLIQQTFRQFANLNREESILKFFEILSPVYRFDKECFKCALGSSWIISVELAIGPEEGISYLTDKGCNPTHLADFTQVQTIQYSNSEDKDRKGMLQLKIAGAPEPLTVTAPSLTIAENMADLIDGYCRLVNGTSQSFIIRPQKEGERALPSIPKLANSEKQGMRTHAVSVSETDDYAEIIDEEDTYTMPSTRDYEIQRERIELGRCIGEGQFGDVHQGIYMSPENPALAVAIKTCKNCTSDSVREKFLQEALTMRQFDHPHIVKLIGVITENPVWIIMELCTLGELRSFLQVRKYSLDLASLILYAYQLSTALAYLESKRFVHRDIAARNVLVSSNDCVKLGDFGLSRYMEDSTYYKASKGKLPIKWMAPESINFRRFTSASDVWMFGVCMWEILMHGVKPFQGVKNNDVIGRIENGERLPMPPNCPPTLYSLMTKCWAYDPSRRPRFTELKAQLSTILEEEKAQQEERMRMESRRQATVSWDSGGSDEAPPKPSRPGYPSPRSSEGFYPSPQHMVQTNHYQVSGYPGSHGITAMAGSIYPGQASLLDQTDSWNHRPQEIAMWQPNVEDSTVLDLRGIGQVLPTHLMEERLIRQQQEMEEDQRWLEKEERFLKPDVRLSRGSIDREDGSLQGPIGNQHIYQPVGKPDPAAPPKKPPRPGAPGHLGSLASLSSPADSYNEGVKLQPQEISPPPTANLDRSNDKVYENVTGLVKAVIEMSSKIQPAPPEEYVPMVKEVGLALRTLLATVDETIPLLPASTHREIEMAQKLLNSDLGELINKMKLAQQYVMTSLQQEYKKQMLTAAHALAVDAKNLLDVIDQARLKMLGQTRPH

[4] = tested on: Fibrinogen (Alexa647-labelled); test: Alexa647-fibrinogen binding to printed small molecules – biochemical, small-molecule microarray, 635/667 nm fluorescence, artefact control for SMM control-protein annotation, profiling panel (AID 1131); details: fibrinogen-A647 binding fluorescence, higher = more signal;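 note: z-score merges 667 nm fluorescence with per-spot signal-to-noise over triplicate slides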
[5] = biological target: Follistatin (Homo sapiens) (UniProt P19883); test: FST protein binding to printed compounds – biochemical, small-molecule microarray, 635/667 nm fluorescence, primary screen (AID 1132); details: 635 nm fluorescence, higher = more signal
Follistatin (Homo sapiens), sequence (P19883 whole entry, looked up): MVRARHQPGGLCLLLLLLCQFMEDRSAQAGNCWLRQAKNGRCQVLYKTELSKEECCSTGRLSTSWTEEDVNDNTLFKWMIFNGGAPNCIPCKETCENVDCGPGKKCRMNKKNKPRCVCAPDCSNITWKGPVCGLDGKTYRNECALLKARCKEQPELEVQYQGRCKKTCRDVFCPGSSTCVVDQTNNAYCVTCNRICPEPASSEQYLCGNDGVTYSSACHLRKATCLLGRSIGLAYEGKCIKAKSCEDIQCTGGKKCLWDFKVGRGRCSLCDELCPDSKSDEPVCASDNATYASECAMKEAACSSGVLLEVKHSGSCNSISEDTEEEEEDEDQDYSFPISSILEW

[6] = biological target: Fibroblast growth factor 2 (Homo sapiens) (UniProt P09038); test: basic fibroblast growth factor binding to printed compounds – biochemical, small-molecule microarray, 635/667 nm fluorescence, primary screen (AID 1133); details: FGF2, fluorescence 635/667, higher = more signal
Fibroblast growth factor 2 (Homo sapiens), sequence (P09038 whole entry, looked up): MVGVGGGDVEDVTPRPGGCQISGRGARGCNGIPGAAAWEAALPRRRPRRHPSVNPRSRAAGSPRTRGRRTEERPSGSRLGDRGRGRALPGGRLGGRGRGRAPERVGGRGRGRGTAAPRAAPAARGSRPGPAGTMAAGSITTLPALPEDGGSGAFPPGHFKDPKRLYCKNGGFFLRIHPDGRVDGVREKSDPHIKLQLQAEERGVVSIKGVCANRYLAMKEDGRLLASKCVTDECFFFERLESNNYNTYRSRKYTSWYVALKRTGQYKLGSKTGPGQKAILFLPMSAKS

[7] = JC-1 mitochondrial potential readout, lung cancer cells – cell-based, A549, JC-1 fluorescence, basal, 24 h, 100 nL, profiling panel (AID 1138); details: higher = more signal;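 note: A549 lung adenocarcinoma cells under basal conditions with no added stimulus; test concentration not given here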
Lefty1 = Lefty1 protein binding to printed compounds – biochemical, small-molecule microarray, 635/667 nm fluorescence, primary screen (AID 1139); details: fluorescence 635/667, higher = more signal
[8] = tested on: wheat germ agglutinin (Triticum aestivum), Alexa647-labelled; test: Alexa647-WGA lectin binding to printed small molecules – biochemical, small-molecule microarray, 635/667 nm fluorescence, artefact control for SMM control-protein annotation, profiling panel (AID 1140); details: WGA-A647 binding, 635 nm fluorescence, higher = more signal;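 note: score merges 667 nm feature emission with signal to noise over triplicate slides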
[9] = biological target: Luciferin 4-monooxygenase (Photinus pyralis) (UniProt P08659); test: inhibition of purified Photinus pyralis luciferase – biochemical, luminescence, purified enzyme, 2006 set, primary screen (AID 1141); details: purified firefly luciferase, SteadyGlo luminescence, 30 min; higher = more signal, called active from +8 up or from −8 down;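 note: cell-free assay with purified firefly luciferase at 100 ng per well in PBS; test concentration not given here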
Luciferin 4-monooxygenase (Photinus pyralis), sequence (P08659 whole entry, looked up): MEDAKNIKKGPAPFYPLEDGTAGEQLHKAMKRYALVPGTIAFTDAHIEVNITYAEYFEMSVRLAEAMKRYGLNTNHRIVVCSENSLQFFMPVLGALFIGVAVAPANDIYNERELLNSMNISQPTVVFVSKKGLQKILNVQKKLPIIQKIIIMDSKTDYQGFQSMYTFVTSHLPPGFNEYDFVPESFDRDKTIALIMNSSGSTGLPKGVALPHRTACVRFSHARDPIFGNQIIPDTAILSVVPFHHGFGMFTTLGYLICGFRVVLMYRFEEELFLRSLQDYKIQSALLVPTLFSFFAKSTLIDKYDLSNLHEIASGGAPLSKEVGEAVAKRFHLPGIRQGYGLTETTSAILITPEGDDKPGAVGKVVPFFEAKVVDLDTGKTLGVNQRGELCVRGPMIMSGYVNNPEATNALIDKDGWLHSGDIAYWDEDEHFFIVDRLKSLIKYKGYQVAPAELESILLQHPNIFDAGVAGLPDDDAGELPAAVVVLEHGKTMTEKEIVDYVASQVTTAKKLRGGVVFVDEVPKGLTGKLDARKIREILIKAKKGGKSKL

[10] = tested on: Wnt5a (protein binding on small-molecule microarray); test: small molecules binding Wnt5a protein – biophysical, small-molecule microarray, 635/667 nm fluorescence, primary screen (AID 1142); details: 635 nm fluorescence, higher = more signal;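 note: fluorescence read at 667 nm with signal to noise per printed feature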
[11] = ATP-based viability of Huh7 replicon cells – cell-based, CellTiter-Glo luminescence, basal, 48 h, cytotoxicity control for HCV replication inhibitor project, primary screen (AID 1143); details: higher = more signal, called active from +8 up or from −8 down;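 note: Huh7 hepatoma cells carrying a hepatitis C replication reporter with no stimulus; test concentration not given here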
[12] = Pseudomonas biofilm growth suppression – PAO1 strain, BacTiter-Glo luminescence, LB-PBS, primary screen (AID 1144); details: P. aeruginosa PAO1 biofilm, 12 h, higher = more signal
[13] = basal CRE-LacZ reporter activity in PC12 – cell-based, unstimulated, primary screen (AID 1145); details: no forskolin, luminescence, 4.5 h, higher = more signal, called active from +8 up or from −8 down
[14] = forskolin-driven CRE-LacZ activity in PC12 – cell-based, CRE-LacZ reporter, forskolin-stimulated, primary screen (AID 1146); details: luminescence, 4.5 h, higher = more signal, called active from +8 up or from −8 down;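 note: PC12 cells with 6xCRE LacZ reporter stimulated by forskolin 10 µM; beta-galactosidase reporter signal reflecting CREB driven transcription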
[15] = biological target: Streptavidin (Streptomyces avidinii) (UniProt P22629); test: compounds binding control protein streptavidin – biophysical, small-molecule microarray, 635/667 nm fluorescence, artefact control for SMM compound annotation, primary screen (AID 1147); details: higher = more signal;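 note: signal reflects streptavidin binding to arrayed compounds as a control protein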
Streptavidin (Streptomyces avidinii), sequence (P22629 whole entry, looked up): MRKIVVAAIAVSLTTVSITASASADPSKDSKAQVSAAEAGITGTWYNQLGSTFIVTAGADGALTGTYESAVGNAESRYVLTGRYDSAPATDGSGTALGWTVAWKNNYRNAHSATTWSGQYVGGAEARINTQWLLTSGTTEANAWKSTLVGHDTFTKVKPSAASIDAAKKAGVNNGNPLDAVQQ

[16] = probe aInhba binding on compound microarray – biochemical, small-molecule microarray, 635/667 nm fluorescence, primary screen (AID 1148); details: higher = more signal;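 note: score merges 667nm spot fluorescence with signal-to-noise for antibody binding to printed compounds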
Torsin-1A (Homo sapiens) [17] = biological target: Torsin-1A (Homo sapiens) (UniProt O14656); test: TOR1A wild-type binding on microarray – cell lysate, small-molecule microarray, lysate, 635/667 nm, primary screen (AID 1149); details: COS7 hTOR1A-WT lysate, 635 nm fluorescence, higher = more signal
Torsin-1A (Homo sapiens), sequence (O14656 whole entry, looked up): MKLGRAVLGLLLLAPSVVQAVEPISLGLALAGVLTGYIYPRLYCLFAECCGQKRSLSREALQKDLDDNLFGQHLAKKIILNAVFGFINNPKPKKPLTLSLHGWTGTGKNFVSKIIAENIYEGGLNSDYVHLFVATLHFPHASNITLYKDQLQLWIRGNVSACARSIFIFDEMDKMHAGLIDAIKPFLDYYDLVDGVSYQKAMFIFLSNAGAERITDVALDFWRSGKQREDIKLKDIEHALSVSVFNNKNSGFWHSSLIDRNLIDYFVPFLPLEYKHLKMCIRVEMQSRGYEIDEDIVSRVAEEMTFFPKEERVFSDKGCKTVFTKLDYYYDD

Torsin-1A (Homo sapiens) [18] = biological target: Torsin-1A (Homo sapiens) (UniProt O14656); test: torsin A mutant lysate binding on microarrays – cell lysate, small-molecule microarray, COS7 lysate, 635/667 nm fluorescence, primary screen (AID 1150); details: COS7 hTOR1A mutant lysate, 635 nm fluorescence, higher = more signal;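 note: score pools 667 nm emission and signal to noise measuring lysate protein binding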
[19] = tested on: Sonic hedgehog protein (Shh); test: Sonic hedgehog microarray binding compounds – biochemical, small-molecule microarray, 635/667 nm fluorescence, primary screen (AID 1151); details: 635 nm fluorescence, higher = more signal;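 note: Shh protein binding to compounds spotted on small-molecule microarray slides; score combines spot fluorescence intensity with signal-to-noise across triplicate slides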

Row | Compound | composite z-score [1] | composite z-score [2] | composite z-score [3] | composite z-score [4] | composite z-score [5] | composite z-score [6] | z-score [7] | composite z-score (Lefty1) | composite z-score [8] | z-score [9] | composite z-score [10] | z-score [11] | z-score [12] | z-score [13] | z-score [14] | composite z-score [15] | composite z-score [16] | composite z-score (Torsin-1A (Homo sapiens) [17]) | composite z-score (Torsin-1A (Homo sapiens) [18]) | composite z-score [19]
1 | COCCOC(=O)N1C(=O)[C@@]2(c3cc(C#CCCO)ccc31)[C@H](c1ccc(O)cc1)N1[C@H](c3ccccc3)[C@H](c3ccccc3)OC(=O)[C@H]1[C@@H]2C(=O)N1CCc2cc(OC)c(OC)cc2C1 | 0.432 | 1.25 | 0.514 | 0.81 | 1.36 | 1.59 | 0.257 | 1.36 | 1.03 | 0.298 (inactive) | 0.565 | 0.0501 (inactive) | -0.883 (inactive) | -0.0647 (inactive) | -1.05 (inactive) | 0.354 | 0.628 | 1.07 | 0.761 | 1.32
2 | CCCC=C(CCC)[C@@H](NC(=O)c1ccccc1)c1ccc(C(=O)OC)cc1 | 0.877 | 0.598 | -0.17 | 0.214 | 1.06 | 1.1 | -1.71 | 0.439 | -0.0525 | 1.5 (inactive) | 0.675 | -4.41 (inactive) | -0.947 (inactive) | -0.379 (inactive) | 0.0425 (inactive) | -0.0576 | 0.326 | 0.615 | 0.546 | 0.293
3 | COC(=O)[C@]1(CO)N=C(c2ccc(OCCCO)cc2)O[C@@H]1c1ccccc1CN=[N+]=[N-] | 0.477 | 0.286 | 0.1 | -0.353 | 0.996 | 0.435 | -0.232 | 0.341 | -0.342 | -0.676 (inactive) | -0.0408 | -0.394 (inactive) | 1.34 (inactive) | 0.643 (inactive) | 0.224 (inactive) | -0.447 | -0.154 | -0.208 | 0.518 | 0.583
